According to PubChem BioAssay AID1963576 (National Center for Advancing Translational Sciences (NCATS), 2024):
Screen size: about 46,000 compounds; about 60 (0.1%) were called active. Where a call stands in place of a potency, no number is given. Inconclusive results (about 3%) are left out. This is one part of a sample in which actives are shown more often than they occur. Calls follow the shape of the dose curve; as a rule, active = well fitted inhibition curve with a large enough effect; inconclusive = small, poorly fitted or top-dose-only effect; inactive = no such curve, though single readings can be large or run the other way.

Test: Primary qHTS assay for Inhibitors of ovarian cancer metastasis using an organotypic tumor microenvironment (TME) model. Also: nearly all actives have a fitted effect of over 65% in size.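 As to potency: count of GFP cancer cells still attached after washing and fixation.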
Details: SKOV3ip1-GFP adhesion/invasion on 3D omental model, fluorescence; series mostly up to 45.8 µM
Excerpt: PI: Ernst Lengyel MD., Ph.D. Department of Obstetrics and Gynecology, Section of Gynecologic Oncology University of Chicago Medicine, Chicago, Illinois. The tumor microenvironment (TME) is a key determinant of metastatic efficiency. We performed a quantitative high-throughput screen (qHTS) of diverse medicinal chemistry tractable scaffolds (44,420 compounds) and pharmacologically active small molecules (386 compounds) using a layered organotypic, robust assay representing the ovarian cancer metastatic TME. This 3D model contains primary human mesothelial cells, fibroblasts, and extracellular matrix, to which fluorescently labeled ovarian cancer cells are added. Initially, 100 compounds inhibiting ovarian cancer adhesion/invasion to the 3D model in a dose-dependent manner were identified. Of those, eight compounds were confirmed active in five high-grade serous ovarian cancer cell lines and were further validated in secondary in vitro and in vivo biological assays. […] Specifically, NCGC00117362 and PP-121 inhibited ovarian cancer adhesion, invasion, and proliferation, whereas milciclib inhibited ovarian cancer invasion and proliferation. […] To evaluate the clinical potential of NCGC00117362, structure - activity relationship studies were performed. […] The three compounds identified have promise as therapeutics for prevention and treatment of ovarian cancer metastasis.
PROTOCOL TABLE (as described by Inglese J, Shamu CE and Guy RK. 2007) SEQUENCE No. (e.g., 1, 2, 3, etc.); […] (e.g., Cells, Incubation, Reagent, etc.); VALUE; DESCRIPTION. 1; Cells; 4 uL; primary human omental fibroblast, black, clear bottom, low base, 1536-well Aurora assay plate. 2; Incubation; 48 hr; 37C. 3; Cells; 3 uL; 1,200 SKOV3ip1-GFP cells. 4; Compounds; 23nL; acoustic dispenser. 5; Incubation; 2 hr; room temperature. 6; Incubation; 16 hr; 37C. 7; Wash; 5 uL; 1x PBS. 8; Fixing; 5 uL; 4% paraformaldehyde (PFA). 9; Incubation; 15 min; room temperature 10; Wash, 5 uL; 1x PBS. 11; Detection; Fluorescence, excitation filter 488 nm, emission filter 509 nm. NOTES (numbers refer to Sequence numbers above) 1. For the 1,536-well format, 40 primary human omental fibroblasts and 400 mesothelial cells were seeded with 0.02 µg fibronectin and 0.02 µg collagen type I in 4 µL of growth media (2.3 mm2; Supplementary Fig. S1A). 2. Assay plates were incubated for 48 hours at 37 C. 3. After incubation, 1,200 SKOV3ip1-GFP were seeded in 3 µL of serum-free media (growth media minus FBS) on top of primary human omental cells. 4. Compounds or controls were added to each well immediately after the addition of the cancer cells. Compounds were screened in four doses (0.36-46 µmol/L), and the plates contained the positive control (Tomatine) in eight doses (0.035-75 µmol/L) and DMSO (equal volume controls) 5 - 6. The plates were incubated at room temperature for 2 hours and then at 37 degrees C for 16 hours. 7 - 10. Following incubation, the media were aspirated and each well washed with PBS (5 µL) and then fixed with 4% paraformaldehyde (PFA; 5 µL). After 15 minutes, the PFA solution was aspirated, PBS (5 µL) was added. 11. The number of GFP-labeled cells analyzed using a fluorescent cytometer TTP LabTech Acumen eX3 using 488 nm excitation filter and 509 nm emission filter. Data was normalized to the DMSO treated for negative and Tomatine treated wells for positive control. REFERENCES: Inglese J, Shamu CE and Guy RK, Reporting data from high throughput screening of small molecule libraries, Nature Chemical Biology, 2007, 3(8): 438-441. doi.org/10.1038/nchembio0807-438. Yasgar A, Shinn P, Jadhav A, Auld DS, Michael S, Zheng W, Austin CP, Inglese J and Simeonov A, Compound Management for Quantitative High-Throughput Screening. J. Assoc. Lab. Auto., 2008, 13: 79-89. doi: 10.1016/j.jala.2007.12.004.
Potency is read from the fitted curve at half-maximal effect.

| Compound | Potency |
| --- | --- |
| C[C@]12CCC3=C4CCC(=O)C=C4CC[C@@H]3[C@H]1CC[C@@]2(O)CC#N | inactive |
| Cc1cccc(OCCCC(=O)Nc2sc3c(c2C(N)=O)CCC(C)C3)c1 (stereo not drawn) | inactive |
| O=C(Nc1ccc(OC(F)(F)F)cc1)c1cc2c(=O)n3ccccc3nc2s1 | inactive |
| COc1cc(Cl)c(NC(=O)C(NS(=O)(=O)c2cccs2)C(C)C)c(OC)c1 (stereo not drawn) | inactive |
| Cc1ccc(CNC(=O)CCc2c(C)nn(-c3ccc(N4CCCC4)nn3)c2C)cc1 | inactive |
| CN(C(=O)CSc1nnc(NC(=O)Nc2ccccc2)s1)c1ccccc1 | inactive |
| CCOC(=O)c1nc(Nc2ccc(C(=O)OC)cc2)c2ccccc2n1 | inactive |
| O=C(NCCC1=CCCCC1)c1ccc2c(c1)N(Cc1ccccc1F)C(=O)c1ccccc1S2(=O)=O | inactive |
| COc1ccc(C2(Nc3cccc(F)c3)C(=O)c3ccccc3C2=O)cc1 | inactive |
| CN1CCN(C2(CNC(=O)COc3ccc(C(C)(C)C)cc3)CCCCC2)CC1 | inactive |
| Cc1c(Cl)cccc1NC(=O)C1CCCN(c2ncnc3onc(C)c23)C1 (stereo not drawn) | inactive |
| CCOc1ccc(NC(=O)CCc2c(C)nn(-c3ccc(N4CCCC4)nn3)c2C)cc1 | inactive |
| Cc1ccc(OC(=O)CSc2nnc(-c3cccs3)o2)cc1 | inactive |
| CCc1ccc(S(=O)(=O)c2nnn3c2nc(N2CCN(CC)CC2)c2sccc23)cc1 | inactive |
| Cc1nn(-c2ccc(N3CCCCC3)nn2)c(C)c1CCC(=O)NCc1ccc(F)cc1 | inactive |
| Cc1c(NC(=O)c2cc(=O)c3ccccc3o2)c(=O)n(-c2ccccc2)n1C | inactive |
| COc1cc2nc(SCC(=O)Nc3ccccc3F)n3nc(-c4ccccc4)nc3c2cc1OC | inactive |
| COc1ccc2c(c1)CCc1c(C(=O)Nc3cc(C)ccc3O)noc1-2 | inactive |
| CCN1C(=O)c2ccccc2S(=O)c2ccc(C(=O)NCc3ccc(F)cc3)cc21 (stereo not drawn) | inactive |
| Cc1ccc2cccc(NC(=O)c3cccc4ccccc34)c2n1 | inactive |
| CCOC(=O)C1CCC(CN(Cc2ccc(OC)cc2)S(=O)(=O)c2ccc(F)c(C(=O)Nc3cc(C)ccc3C)c2)CC1 (stereo not drawn) | inactive |

| Compound | Potency |
| --- | --- |
| COc1cc2ccccc2cc1C(=O)Nc1cccc(-c2nc3ccccc3o2)c1 | inactive |
| COc1ccc(/C=C/c2nc(C#N)c(NCc3ccc(F)cc3)o2)cc1OC | inactive |
| O=C(CCC(=O)N1CC2CCCN2c2ccccc21)NCc1ccccc1Cl (stereo not drawn) | inactive |
| CCC(C(=O)Nc1cc(OC)ccc1OC)n1c(=O)c(C(F)(F)F)nc2ccccc21 (stereo not drawn) | inactive |
| COc1ccc(-c2cc(C(F)(F)F)n3nc(-c4ccccc4)cc3n2)cc1OC | inactive |
| CC1CCCCN1CC(=O)N1CCCc2c1c(=O)oc1ccc(OCc3ccccc3)cc21 (stereo not drawn) | inactive |
| CCOC(=O)C1CCN(c2ncnc3c2c(-c2ccccc2)cn3-c2cccc(C)c2)CC1 | inactive |
| CSc1ncc(Cl)c(C(=O)Nc2ccc(S(=O)(=O)N3CCCC(C)C3)cc2)n1 (stereo not drawn) | inactive |
| Cc1ccc(NC(=O)CCCn2c(=O)c3cccn3c3ccccc32)cc1Cl | inactive |
| O=c1c(NCc2cccs2)nccn1-c1ccccc1 | inactive |
| COc1cc(C=CC(=O)O)ccc1O | inactive |
| COc1ccc(CCNC(=O)c2cnc3sc(N4CCCCCC4)nn3c2=O)cc1OC | inactive |
| CCCCOc1ccc(NC(=O)c2cc3c(n(-c4ccc(Cl)cc4)c2=O)CCCC3=O)cc1 | inactive |
| CCCCOc1ccc(CNC(=O)c2ccc3c(c2)N(C)C(=O)C2CCCCN32)cc1 (stereo not drawn) | inactive |
| CSc1ccc(CCNC(=O)c2cnn(-c3ccccc3)c2-n2cccc2)cc1 | inactive |
| CCN1CCN(c2cc(C)c3cc(NC(=O)c4cc(Cl)ccc4OC)ccc3n2)CC1 | 3.55 µM (active) |
| CCN(CC)CCCCNc1ncc2c(n1)N(C)C(=O)N(c1c(Cl)c(OC)cc(OC)c1Cl)C2 | inactive |
| COc1ccc(C(=O)Nc2ccc3nc(N4CCCCC4)cc(C)c3c2)cc1OC | inactive |
| Cc1cccc(N2CCN(S(=O)(=O)c3ccc4[nH]c5c(c4c3)CCCCC5)CC2)c1C | inactive |
| Cc1cccc(NC(=O)c2cc3c(C)nn(-c4ccccc4)c3s2)c1 | inactive |
| CC(C(C)N1CC(=O)NC(=O)C1)N1CC(=O)NC(=O)C1 (stereo not drawn) | inactive |

| Compound | Potency |
| --- | --- |
| CCC(C(=O)Nc1cccc(Cl)c1C)n1nc(-c2ccc(C)cc2)ccc1=O (stereo not drawn) | inactive |
| Cc1cccc(NC(=O)C2CCN(S(=O)(=O)c3c(C)noc3/C=C/c3ccco3)CC2)c1 | inactive |
| CCSc1ncc(Cl)c(C(=O)Nc2cc(C)ccc2C)n1 | inactive |
| Cc1ccc2nc(NC(=O)c3nc(SCc4ccccc4F)ncc3Cl)sc2c1 | inactive |
| COc1ccc(NC(=O)c2cnc(Nc3ccc(C)c(Cl)c3)c3ccccc23)cc1OC | inactive |
| CCC(=O)N1CCc2cc(Br)cc(S(=O)(=O)Nc3ccc(C)cc3C)c21 | inactive |
| CC1=C(C(=O)OCc2ccc(C)cc2)C(c2ccccc2Cl)CC(=O)N1 (stereo not drawn) | inactive |
| O=C(Nc1c(-c2ccc(F)cc2)nc2ccccn12)c1cccc(F)c1 | inactive |
| CCOC(=O)CN1C(C(=O)c2ccccc2)=C(OC(=O)C(C)(C)C)c2ccccc2S1(=O)=O | inactive |
| COc1cccc(Nc2nc3ccccc3c3nncn23)c1 | inactive |
| CC(C)(C)OC(=O)N1CCC(c2c(C(=O)N3CCN(c4cccc(Cl)c4)CC3)cnn2-c2cccc(Cl)c2)CC1 | inactive |
| CCCCCn1c(=O)[nH]c2cc(C(=O)Nc3cc(C)cc(C)c3)ccc2c1=O | inactive |
| CCOc1ccccc1N(C)C(=O)c1cc2c(s1)-c1ccccc1OC2 | inactive |
| O=S(=O)(NCCS(=O)(=O)N1CCN(c2ccccc2)CC1)c1ccc(Cl)cc1 | inactive |
| COc1ccccc1CNC(=O)C(=O)NCC(c1ccco1)S(=O)(=O)c1ccc(F)cc1 (stereo not drawn) | inactive |
| COCCCNC(=O)CN1C(=O)CSc2ccc(S(=O)(=O)N3CCOCC3)cc21 | inactive |
| CSc1ccc(NC(=O)Cn2nnnc2-c2ccccc2F)cc1 | inactive |
| COc1cccc(C(=O)NC2=NC(c3ccc(N(C)C)cc3)CC(=O)N2)c1 (stereo not drawn) | inactive |
| COc1ccccc1CNC(=O)CS(=O)(=O)c1cccc2nsnc12 | inactive |
| Cc1ccc(/C=C(\C#N)C(=O)Nc2cc(C)ccc2C)cc1 | inactive |
| Cc1ccc(-n2c(SCC(=O)Nc3cccc(F)c3)nc3c(oc4ccccc43)c2=O)cc1C | inactive |
